# From PubChem BioAssay
# Sampled rows, rich in hits. Any-hit rate of the full collection: about 3.5%.
# GPR151 activ: activators of human GPR151, primary screen, cell-based, PathHunter beta-arrestin, luminescence; activation, % at 11.2 µM; 1% of 650,000 active; G-protein coupled receptor 151 (Homo sapiens), Q8TDV0; PathHunter beta-arrestin GPR151 cells; in the data active means activation above about 4.9%
# MITF primary: MITF inhibitors, primary screen, biochemical, AlphaScreen, human. Microphthalmia-associated transcription factor (Homo sapiens), O75030. AlphaScreen MITF homodimerization, bead proximity signal. inhibition, % at 2.6 µM. 0.91% of 650,000 active. AID 1259374, 2018; in the data active means inhibition above about 50%
# Target sequence (O75030 whole entry, looked up): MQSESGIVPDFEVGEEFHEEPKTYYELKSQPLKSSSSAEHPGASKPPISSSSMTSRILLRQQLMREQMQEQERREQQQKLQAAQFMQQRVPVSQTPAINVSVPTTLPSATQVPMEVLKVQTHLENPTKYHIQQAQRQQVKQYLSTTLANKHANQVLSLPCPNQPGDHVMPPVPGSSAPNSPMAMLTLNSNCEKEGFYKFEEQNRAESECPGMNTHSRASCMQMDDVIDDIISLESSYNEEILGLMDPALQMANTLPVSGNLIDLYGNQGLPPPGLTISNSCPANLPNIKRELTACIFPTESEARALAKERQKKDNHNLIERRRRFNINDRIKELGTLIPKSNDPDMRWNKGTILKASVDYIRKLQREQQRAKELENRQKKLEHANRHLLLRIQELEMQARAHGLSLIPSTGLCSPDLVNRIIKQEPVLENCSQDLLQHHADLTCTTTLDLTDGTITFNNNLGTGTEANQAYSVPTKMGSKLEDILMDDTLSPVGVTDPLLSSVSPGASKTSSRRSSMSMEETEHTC
# TEAD-YAP block: TEAD-YAP interaction inhibition, primary screen, TEAD-YAP interaction inhibitor project, luminescence, HEK-TIYL cells | 1.4% of 640,000 active | inhibition, % at 9.12 µM | TEAD-Gal4/YAP UAS-luciferase luminescence; in the data active means inhibition above about 32%
# FBW7 activator: FBW7 E3 ligase activators, primary screen, biochemical, AlphaScreen, human; normalized activity (activation), % at 26.1 µM; F-box/WD repeat-containing protein 7 (Homo sapiens), Q969H0; 0.13% of 650,000 active; AlphaScreen FBW7–phospho-cyclin E peptide binding, activator screen; AID 1259310, 2017; in the data active means normalized activity above about 1.9%;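 further: purified mutant Fbw7 with reduced substrate affinity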
# MITF inh conf: MITF inhibitors, retest of hits, confirmation, biochemical, AlphaScreen, triplicate; shares compounds with MITF primary; AlphaScreen MITF homodimerization, biotin/His-MITF beads; inhibition, % at 2.6 µM; 16% of 4,700 active; AID 1259372, 2018;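 active means inhibition above a cutoff derived from the DMSO control wells, cut at about 28% in these data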;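 further: inhibitors lower the bead chemiluminescence by keeping MITF from dimerizing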
# AS interf DR: AlphaScreen optical interference compounds, dose response, counter-screen, biochemical, HTS. AlphaScreen optical interference counterscreen, cell-free. AID 1259373, 2018. 6% of 480 active. shares compounds with MITF primary. IC50, µM; call rule not given here
# AlphaScreen intf2: AlphaScreen optical interference compounds, counter-screen for MITF inhibitor project, biochemical, triplicate. 7.6% of 4,700 active. inhibition, % at 2.6 µM. LysRS AlphaScreen counterscreen, signal interference. shares compounds with MITF primary;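 active means inhibition above a cutoff derived from the DMSO control wells, cut at about 30% in these data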
# Numbers stand for hits; n = inactive; x = no result shown.
SMILES,GPR151 activ,MITF primary,TEAD-YAP block,FBW7 activator,MITF inh conf,AlphaScreen intf2,others
O=C(C1=C(O)C(=O)N(c2nncs2)C1c1cccc(Br)c1)c1cccs1 (configuration not stated),n,n,n,n,x,x,
Cn1c(=O)oc2cc(S(=O)(=O)N3CCn4c3nc3ccccc34)ccc21,n,n,n,n,x,x,
COc1ccc2c(c1)O/C(=C\c1ccc(OS(C)(=O)=O)c(OC)c1)C2=O,n,n,n,n,x,x,
COC(=O)c1cc(Nc2ccc(C)cc2)c2cccc(F)c2n1,n,n,n,n,x,x,
O=C(CN1CCC(Cn2cnc3ccccc32)CC1)Nc1cccc(F)c1,n,54,n,n,n,n,
COc1ccc([N+](=O)[O-])cc1NC(=O)C(=O)/C=C(\O)c1ccc(C)cc1,n,n,n,n,x,x,
Cc1ccc(NC(=S)N(CCCN2CCCCCC2)Cc2cccs2)cc1,n,n,n,n,x,x,
CC(=O)Nc1ccc(Nc2nc(-c3ccccc3)nc3c2ncn3-c2ccccc2)cc1,n,n,n,n,x,x,
C/C(=N\NC(=O)c1ccncc1)c1ccc2c(c1)CCCC2,n,n,n,n,x,x,
COc1ccc(-c2cc(=O)c3cc(O)ccc3o2)cc1OC,n,n,n,n,x,x,
COc1cc(/C=C2/N=C(c3cccc(Cl)c3Cl)OC2=O)cc(Br)c1OC(C)=O,n,79.9,n,n,n,n,
O=C(CCC1CCCN(C(=O)CCC2CCCC2)C1)N1CCN(c2ccccn2)CC1 (configuration not stated),n,n,n,n,x,x,
CCN1CCN(CCOc2cccc(Br)c2)CC1,n,68,n,n,n,n,
O=C(CN1CCN(Cc2ccc(Cl)c(Cl)c2)CC1)c1ccco1,n,61,n,n,n,n,
CCOC(=O)c1ccc(N2C(=O)C(Cl)=C(Nc3ccccc3C(=O)O)C2=O)cc1,n,56,n,n,n,n,
Cc1ccc(CCC(=O)Nc2ccc(-c3cn4c5c(nnc4n3)CCCC5)cc2)o1,n,56.2,n,n,66.4,n,AS interf DR=n
O=C(CNCCc1ccccc1)NCc1ccc2c(c1)OCO2,n,73,n,n,n,n,
N#CC1(C#N)C(c2cccnc2)C(C(=O)c2ccccc2)N2c3ncccc3C=CC21 (configuration not stated),n,71.4,n,n,n,n,
CC(C)(C)C(=O)N1CCC(c2nc3c(nnn3Cc3ccccc3)c(=O)[nH]2)CC1,n,71,n,n,n,n,
CC(=O)Oc1cc(C(=O)Nc2ccc(F)cc2)cc(C(=O)Nc2ccc(F)cc2)c1,n,n,n,n,x,x,
CC(C)CC(=O)N1CCN(Cc2ccco2)CC1,n,58,n,n,n,n,
Cc1cccc(OCC(O)CNCCCn2ccnc2)c1 (configuration not stated),n,65.4,n,n,n,n,
COCCNC(=O)COc1cccc(C)c1,n,n,n,n,x,x,
COc1ccc(C(=O)N2CCN(Cc3ccccc3Br)CC2)cc1,n,59,n,n,n,n,
CNc1ccccc1C(=O)OCC(=O)Nc1ccc(C#N)cc1,n,n,n,n,x,x,
SMILES,GPR151 activ,MITF primary,TEAD-YAP block,FBW7 activator,MITF inh conf,AlphaScreen intf2,others
Cc1ccc(NC(=O)c2ccc(=O)n(Cc3ccccc3Cl)c2)cc1,n,n,n,n,x,x,
CN(C)CCN(C)Cc1ccc(F)c(F)c1,n,51,n,n,n,n,
CCSc1nnc(NC(=O)c2cc(S(=O)(=O)N3CCCCC3)ccc2Cl)s1,n,57,n,n,n,n,
CN=C1SC(CC(=O)Nc2cccc(C(=O)O)c2)C(=O)N1C (configuration not stated),n,53.2,n,n,36.4,n,AS interf DR=n
O=C(COC(=O)/C=C/c1ccco1)NC1CCCCC1,n,n,n,n,x,x,
CC(=O)Oc1cc(-c2coc3cc(OC(C)=O)c(OC(C)=O)c(OC(C)=O)c3c2=O)cc(OC(C)=O)c1OC(C)=O,n,73,n,n,n,n,
COc1cccc(NC(=O)CSc2nnc(NS(C)(=O)=O)s2)c1,n,n,n,n,x,x,
CCCCn1c(SC(CC)C(=O)Nc2ccc3c(c2)OCO3)nc2ccsc2c1=O (configuration not stated),n,69,n,n,n,n,
Cc1cc(C)c(OCCCCN2CCNCC2)c(Cl)c1,n,70,n,n,n,n,
CCN1CCN(CC(=O)N/N=C/c2ccc(C(C)C)cc2)CC1,n,52,n,n,n,n,
O=C(COc1ccccc1)Nc1nccs1,n,n,n,n,x,x,
CC(C)Oc1ccccc1OCCN(C)C,n,75.3,n,n,n,n,
CC(C)=CC(=O)N1CCC(Oc2ccc(C(=O)NCCc3ccccc3)cc2)CC1,n,n,n,n,x,x,
CC(CCn1cccn1)N1CCC2(CC1)CC2C(=O)NCc1cccs1 (configuration not stated),n,n,n,n,x,x,
OCCN1CCN(Cc2cc(Br)cs2)CC1,n,73,n,n,n,n,
O=S(=O)(Nc1ccc(O)c(Br)c1)c1ccc(F)cc1,n,n,n,n,x,x,
CC1CCCCN1C(=O)CN1CCN(c2ncccn2)CC1 (configuration not stated),n,54,n,n,n,n,
CSc1cccc(NC(=O)Cn2ncc3c2-c2cc(C)ccc2OC3)c1,n,n,n,n,x,x,
COc1ccc(CN2CCN(Cc3ccccc3[N+](=O)[O-])CC2)cc1OCc1ccccc1,n,82.4,n,n,n,n,
CN(CC1CCCCO1)C(=O)Cn1nnnc1CN1CCCCCC1 (configuration not stated),n,51,n,n,n,n,
COCCn1c(C)cc(/C=C(/C#N)c2nc3ccc(C)cc3[nH]2)c1C,n,n,n,n,x,x,
CCCCNC(=O)c1cc(-c2ccc(Br)cc2)on1,n,52.2,n,n,n,n,
COc1ccc(C(=O)Oc2ccc3c(c2)O/C(=C\c2ccncc2)C3=O)cc1OC,n,n,n,n,x,x,
Cc1ccc(OCCn2cncn2)c(I)c1,n,60.1,n,n,n,n,
COc1ccccc1Cn1c(=O)c2ccccc2n2c(=S)[nH]nc12,n,n,n,n,x,x,
O=C(O)/C=C\C(=O)Nc1ccc(Cl)c(Cl)c1,n,n,n,n,x,x,
